According to PubChem BioAssay AID1851 (National Center for Advancing Translational Sciences (NCATS), 2009):
The whole screen tested about 16,000 compounds, of which about 5,700 (36%) were called active. Not shown: some 24% with an inconclusive outcome. This is one part of the list. Values without a mark were called inactive. Calls come from the whole dose curve; as a rule, active = well fitted curve in the direction sought with a large enough effect; inconclusive = small, poorly fitted or top-dose-only effect, or effect the other way; inactive = no such curve, though single readings can be large or run the other way. Peptide text beside a SMILES is read from it. * marks the point of attachment. Cbz = O=C(OCc1ccccc1)*
% is set by controls: 0 for no effect and ±100 for the full control effect.

What follows are compounds tested against Cytochrome P450 1A2 (Homo sapiens) (UniProt P05177) (assay: Cytochrome panel assay with activity outcomes). Conditions: recombinant CYP, pro-luciferin dealkylation, luminescence, p450-cyp1a2; series mostly up to 57.1 µM; activity, negative = inhibition: at the top concentration.
Sequence of Cytochrome P450 1A2 (Homo sapiens) (P05177 whole entry, looked up): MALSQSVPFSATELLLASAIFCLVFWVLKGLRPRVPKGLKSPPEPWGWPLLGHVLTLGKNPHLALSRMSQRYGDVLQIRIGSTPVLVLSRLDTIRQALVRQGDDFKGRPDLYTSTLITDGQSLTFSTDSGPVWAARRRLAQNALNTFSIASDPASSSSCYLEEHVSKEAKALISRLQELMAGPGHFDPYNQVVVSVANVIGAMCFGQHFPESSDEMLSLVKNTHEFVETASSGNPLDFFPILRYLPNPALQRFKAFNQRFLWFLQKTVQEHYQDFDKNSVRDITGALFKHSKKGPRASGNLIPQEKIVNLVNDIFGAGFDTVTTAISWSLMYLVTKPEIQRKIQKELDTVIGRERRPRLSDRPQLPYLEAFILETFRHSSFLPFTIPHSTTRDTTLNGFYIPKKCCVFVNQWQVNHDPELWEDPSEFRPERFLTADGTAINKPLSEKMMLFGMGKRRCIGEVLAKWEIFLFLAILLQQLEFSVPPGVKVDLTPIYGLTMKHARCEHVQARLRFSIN
For `COC(=O)CC[C@@H](C)[C@H]1CC[C@H]2[C@H]3CC[C@H]4C[C@@H]5CC[C@@]4(C)C3(O5)[C@@H](Br)[C@@H](Br)[C@@]12C`, the “activity, negative = inhibition” value was -8.93% [at 11.4 µM].
`CC(C)Cn1c(-c2ccc(Cl)cc2)cnc1SCC(=O)N1CCOCC1` was tested, and the AC50 was 12.6 µM (active).
`CCOC(=O)c1cnc(N(C)C)nc1SC(=N)N` showed an activity, negative = inhibition of -22.6% [at 2.29 µM].
`O=C1Nc2ccc(F)cc2C12SCCS2` was tested, and the AC50 was 15.8 µM (active).
`COC(=O)c1cc(NC(=O)N2c3ccccc3Sc3ccccc32)cc(C(=O)OC)c1` was tested, and the AC50 was 3.16 µM (active).
For `COCCCNC(=O)c1c(N)n(/N=C/c2ccccn2)c2nc3ccccc3nc12`, the AC50 was 2 µM (active).
`NC(N)=NC(N)=Nc1ccccc1` (tested in a mixture with another compound) was tested, and the AC50 was 3.16 µM (active).
With `O=C(c1ccccc1)c1ccc(OCCn2cnc3ccccc3c2=O)cc1` the “activity, negative = inhibition” value was -15.9%.
With `COc1ccc(N2CCN(CCNC(=O)C3CCN(S(=O)(=O)c4cccs4)CC3)CC2)cc1` the “activity, negative = inhibition” value was -8.48%.
With `CCC(=O)NNC(=O)CCC(=O)Nc1ccccc1` the “activity, negative = inhibition” value was 2.63%.
With `Cc1ccc(OCCCn2c(=O)sc3ccccc32)cc1` the “activity, negative = inhibition” value was -65.4%.
In the case of `CO/N=C\c1ccc(C(=O)N2[C@H](c3ccc(C)cc3)[C@@H](C)CC[C@H]2C(=O)OC)cc1`, the “activity, negative = inhibition” value was -13.4% [at 11.4 µM].
For `COc1ccc(OC)c2[nH]c(=O)c(CCNC(=O)c3ccc(S(=O)(=O)N4CCCC4)cc3)cc12`, the “activity, negative = inhibition” value was -27.7%.
`O=C1C2C3C=CC(C3)C2C(=O)N1c1ncn[nH]1` (stereo not given) was tested, and the “activity, negative = inhibition” value was -12%.
For `COc1ccccc1Nc1nc(-c2sc(NC(=O)c3ccccc3)nc2C)cs1`, the “activity, negative = inhibition” value was -22.6%.
With `O=C1NC(=O)C(c2ccccc2)(c2ccccc2)N1` the “activity, negative = inhibition” value was -10.8%.
`O=C(Cc1ccccc1)Nc1nc2ccc(Cl)cc2c2nc(-c3ccco3)nn12` was tested, and the AC50 was 0.2 µM (active).
For `CCC1C(=O)N=C(SCC(=O)Nc2ccc(C(=O)OC)cc2)NC1=O` (stereo not given), the AC50 was 15.8 µM (active).
In the case of `Cc1cc(C)n(CC(=O)N/N=C/c2ccco2)n1`, the “activity, negative = inhibition” value was -5.36%.
With `COc1ccccc1-c1nccc(NCc2cccc(C)c2)n1` the AC50 was 0.631 µM (active).
`Clc1ccc2c(c1)N(CCCN1CCCC13CCCCC3)c1ccccc1S2` was tested, and the activity, negative = inhibition was -6.18% [at 2.29 µM].
In the case of `CO[C@@H]1COC(=O)[C@H](COCc2ccccc2)NC(=O)C/C=C\[C@@H](C)[C@H](OC)COC(=O)[C@H](COCc2ccccc2)NC(=O)C/C=C\[C@H]1C`, the activity, negative = inhibition was -19.7% [at 11.4 µM].
For `CC(C)=CCC/C(C)=C/CO/N=C1/C[C@@H](O)[C@@H](O)[C@@H]2[C@@H]3C(=O)N(C[C@@H]4CCCO4)C(=O)[C@H]3CC[C@@H]12`, the activity, negative = inhibition was -6.43% [at 11.4 µM].
For `CC(=O)c1c(O)cc(=O)n(-c2ccccc2)c1-c1ccc(C)cc1`, the “activity, negative = inhibition” value was 3.8%.
With `O=C(Cc1cccc2ccccc12)N/N=C/c1ccc(Sc2nc3ccccc3s2)o1` the “activity, negative = inhibition” value was -12.4%.
In the case of `CN(Cc1ccco1)c1ccnc(-c2ccoc2)n1`, the AC50 was 12.6 µM (active).
In the case of `NC(N)=NC(N)=Nc1ccccc1`, the AC50 was 31.6 µM (active).
`O=C(/C=C/c1ccc(Cl)cc1)Nc1ccc(N2CCCCC2)cc1` was tested, and the “activity, negative = inhibition” value was -7.34%.
In the case of `c1ccc(-c2nc(CSc3n[nH]c(-c4cccs4)n3)cs2)cc1`, the AC50 was 2.82 µM (active).
With `O=C1CSC(c2ccccn2)N1c1ccc(Cl)c(Cl)c1` (stereo not given) the AC50 was 10 µM (active).
With `CCOc1ccc(-n2c(SCC(=O)Nc3ccccc3C)n[nH]c2=O)cc1` the “activity, negative = inhibition” value was -17.9%.
`N#[N+]c1ccc(Nc2ccccc2)cc1` showed an activity, negative = inhibition of -12.6% [at 11.4 µM].
For `COc1ccccc1-c1nc(N(C)Cc2ccco2)c2ccccc2n1`, the AC50 was 0.501 µM (active).
With `CS(=O)(=O)N(Cc1cc2ccccc2[nH]c1=O)C1CCCCC1` the “activity, negative = inhibition” value was -15%.
`Nc1ncnc(N(c2ccccc2)C2CCCCC2)c1[N+](=O)[O-]` was tested, and the “activity, negative = inhibition” value was 11.3%.
`COc1ccc2nc(N)sc2c1` was tested, and the AC50 was 12.6 µM (active).
`CCC(=O)Nc1ccc(NC(=O)CSc2nnnn2-c2cccnc2)cc1C` was tested, and the AC50 was “inactive”.
`COc1ccc(CSC2=C(C#N)C(=O)NC3(CCCCC3)S2)cc1` was tested, and the activity, negative = inhibition was -5.77% [at 2.29 µM].
With `CC(C)[C@H](NC(=O)OCc1ccccc1)C(=O)N[C@H](C=O)Cc1ccccc1` (Cbz-Val-Phe-aldehyde) the “activity, negative = inhibition” value was -20.6%.
`CCOC(=O)c1nn(-c2ccccc2)c(-c2ccccc2)c1C(=O)c1ccccc1` was tested, and the “activity, negative = inhibition” value was -14.5%.
In the case of `Cn1c(=N)c(S(=O)(=O)c2ccc(F)cc2)cc2c(=O)n3ccccc3nc21`, the AC50 was 12.6 µM (active).
With `COC(=O)Nc1nc2ccc(SC(C)C)cc2[nH]1` the AC50 was 0.501 µM (active).
For `C=CCn1c(SCC(=O)NC2CCCCC2)nnc1C1CCCCC1`, the “activity, negative = inhibition” value was 1.5%.
`CCCc1nnc(SCC(=O)O)n1/N=C/c1ccc2c(c1)OCO2` was tested, and the AC50 was 15.8 µM (active).
With `CCOC(=O)N/N=C1/C[C@@H](O)[C@@H](O)[C@@H]2[C@@H]3C(=O)N(c4cccc(Oc5ccccc5)c4)C(=O)[C@H]3CC[C@@H]12` the activity, negative = inhibition was -6.44% [at 11.4 µM].
For `C[C@@H](CCCCC(=O)Nc1ccc(C(F)(F)F)cc1)NCCc1cnc[nH]1`, the “activity, negative = inhibition” value was -20.5%.
`O=S(=O)(c1ccccc1)N1CCC2(CCN(Cc3ccccc3)CC2)CC1` was tested, and the “activity, negative = inhibition” value was -2.85%.
For `O=C(CSc1nc2ccccc2c2ccccc12)c1ccccc1`, the AC50 was 0.251 µM (active).
`O=C(O)CS(=O)c1ccc2c3c(cccc13)C(=O)c1ccccc1-2` (stereo not given) was tested, and the AC50 was 0.0631 µM (active).
`Cc1ccc(Sc2nc(-c3ccccc3)ccc2C#N)cc1` was tested, and the AC50 was 2.82 µM (active).
`Cc1ccc(S(=O)(=O)Oc2cc(N)c3c(n2)CCC3)cc1` was tested, and the activity, negative = inhibition was -19.4% [at 2.29 µM].
In the case of `COc1ccc(C(=O)N2CCC3(CCCN(Cc4cc(C(F)(F)F)cc(C(F)(F)F)c4)C3)CC2)cc1`, the “activity, negative = inhibition” value was 11.6%.
For `CC(C)C(=O)N[C@H]1CCCN1C(=O)/C=C\c1ccccc1`, the activity, negative = inhibition was 1.37% [at 11.4 µM].
For `CC1(C)CCCN(C(=O)N2c3ccccc3Sc3ccccc32)C1`, the “activity, negative = inhibition” value was -13.2%.
In the case of `Cn1cccc1C(=O)N1CCC2(CCCN(c3ccc(-c4ccccc4)cc3)C2)CC1`, the AC50 was 15.8 µM (active).
For `CC(C)CO/N=C1/C[C@@H](O)[C@@H](O)[C@@H]2[C@@H]3C(=O)N(Cc4ccc5c(c4)OCO5)C(=O)[C@H]3CC[C@@H]12`, the “activity, negative = inhibition” value was -7.54% [at 11.4 µM].
For `CC(C)(C)n1nc(-c2ccc(Cl)cc2)c2c(N)ncnc21`, the AC50 was 1 µM (active).
With `CCOC(=O)C(NC(C)=O)C(OC(C)=O)c1cccc(N(CCO)CCO)c1` (stereo not given) the “activity, negative = inhibition” value was -4.35%.
With `COc1cccc([C@@H]2Oc3ccc(OC)cc3/C(=N/O[C@@H](C)CN3CCCCc4nc(C)c(C)cc43)[C@@H]2O)c1` the activity, negative = inhibition was -8.62% [at 11.4 µM].
`CO[C@@H]1COC(=O)C/C=C\[C@@H](C)[C@@H]2C=C[C@H](O)[C@@H](COC(=O)CCC[C@H]1C)O2` was tested, and the “activity, negative = inhibition” value was 1.73% [at 11.4 µM].
`C/C(CCC(=O)OC[C@@H]1O[C@H](C#Cc2ccccc2)C=C[C@@H]1Oc1ccc(C)cc1)=N/OC[C@@H](C)[C@H](OCc1ccccc1)C(C)C` gave an activity, negative = inhibition of -1.97% [at 11.4 µM].
With `Cc1ccc(OCC(=O)NNC(=O)c2cccnc2)cc1` the “activity, negative = inhibition” value was -1.21%.
For `Nc1nonc1-c1nc2ccccc2n1Cc1ccc(F)cc1Cl`, the AC50 was 0.2 µM (active).
`Cc1ccc(S(=O)(=O)n2ccc(-c3cccc(OCc4c(F)cccc4Cl)c3)n2)cc1` was tested, and the “activity, negative = inhibition” value was -3.21%.
In the case of `CCCCN1C(=O)CCC(C(=O)O)C1c1ccccc1` (stereo not given), the “activity, negative = inhibition” value was -2.61%.
For `COc1cccc(-c2nnc3sc(-c4ccc(C)cc4)nn23)c1`, the AC50 was 7.08 µM (active).
In the case of `O=C(Nc1cc(-c2nc3ccccc3s2)ccc1Cl)c1ccc2c(c1)OCO2`, the AC50 was 1.41 µM (active).
`CC(=O)N(O)CCCCCNC(=O)CCC(=O)N(O)CCCCCNC(=O)CCC(=O)N(O)CCCCCN` was tested, and the “activity, negative = inhibition” value was -5.91% [at 25.6 µM].
`NCC1CCC(C(=O)O)CC1` (stereo not given) showed an activity, negative = inhibition of -3.69% [at 25.6 µM].
`CN1CCN(c2ncc3nc(-c4ccc(Cl)cc4)c(=O)n(Cc4cccs4)c3n2)CC1` was tested, and the AC50 was 10 µM (active).
With `COc1ccccc1CNc1nc(-c2cccc(C#N)c2)nc2ccccc12` the AC50 was 1.26 µM (active).
In the case of `COc1ccc(Cc2nnc(NC(=O)Cn3cnc4c3c(=O)n(C)c(=O)n4C)s2)cc1OC`, the “activity, negative = inhibition” value was 2.87%.
`NS(=O)(=O)c1cc(Cl)c(Cl)c(S(N)(=O)=O)c1` was tested, and the “activity, negative = inhibition” value was -15.8% [at 25.6 µM].
`COc1ccc(-c2nc(N)c3ncn([C@H]4O[C@@H](CO)[C@@H](O)[C@@H]4O)c3n2)cc1` gave an activity, negative = inhibition of -13% [at 2.29 µM].
With `Cc1ccccc1CSc1nsc(N)n1` the AC50 was 14.1 µM (active).
In the case of `COC(=O)c1ccc(Oc2cc(C)nc(-n3nc(C)cc3C)n2)cc1`, the AC50 was 8.91 µM (active).
In the case of `COc1ccc(NS(=O)(=O)c2cc(-c3nnnn3C)ccc2OC)cc1`, the “activity, negative = inhibition” value was -12%.
With `Cc1cc(N2C(=O)C(O)=C(C(=O)c3cccs3)C2c2cccc(O)c2)no1` (stereo not given) the “activity, negative = inhibition” value was -1.3%.
Compound `CO[C@@H]1COC(=O)C/C=C\[C@H](C)COC(=O)[C@H](C)NC(=O)C/C=C\[C@H]1C` has an activity, negative = inhibition of -3.56% [at 11.4 µM].
With `Cc1ccc(S(=O)(=O)N2CCOCC2)cc1NC(=O)COC(=O)CCC(=O)c1cccs1` the “activity, negative = inhibition” value was -17.9%.
For `CCOC(=O)c1oc2nc(CC(C)C)c3c(c2c1N)CCC3`, the AC50 was 0.891 µM (active).
`CC(C)n1nnnc1-c1cc(Cl)cc(Cl)c1` was tested, and the AC50 was 8.91 µM (active).
With `c1cncc(CNc2nc(-c3ccc4c(c3)OCO4)nc3ccccc23)c1` the AC50 was 0.1 µM (active).
`CCOC(=O)c1c(-c2cccc(C)c2)csc1NC(=O)c1c(-c2ccccc2)noc1C` was tested, and the “activity, negative = inhibition” value was 6.98%.
Work on `O=C(O)NCC1CCCCC1` (tested in a mixture with another compound) yielded an activity, negative = inhibition of -10.2% [at 11.4 µM].
With `CC(NC(=O)CSc1nc(=O)cc(N)n1CCc1ccccc1)c1ccccc1` (stereo not given) the “activity, negative = inhibition” value was -15%.
For `O=C(CNC(=O)/C(=C\c1ccccc1)NC(=O)c1ccc(Br)cc1)OCc1ccccc1`, the “activity, negative = inhibition” value was -27.8%.
In the case of `CCC(=O)N1CCN(c2ccc(NC(=O)c3cccs3)cc2)CC1`, the “activity, negative = inhibition” value was -9.21%.
`COc1cccc(-c2nccc(NCc3cccs3)n2)c1` was tested, and the AC50 was 0.2 µM (active).
For `C/C(=N\O)c1cccc[n+]1Cc1ccccc1`, the activity, negative = inhibition was -0.979% [at 11.4 µM].
